Laboratory results: PubChem BioAssay (NCATS)
Values joined by “and” are separate entries in the source; they are usually repeats but may differ in a detail not shown here. Equal entries are not always repeated. Records with an inconclusive call do not appear. A call without a number means that no potency is given here. Active and inactive are the calls of the source. Calls come from the whole dose curve; as a rule, active = well fitted curve in the direction sought with a large enough effect; inconclusive = small, poorly fitted or top-dose-only effect, or another doubt; inactive = no such curve, though single readings can be large; an effect the other way counts as inactive or inconclusive.

Tests used:
[1] = target: Aldehyde dehydrogenase, mitochondrial (Homo sapiens) (UniProt P05091); assay: qHTS for Inhibitors of the Aldehyde Dehydrogenase Family (ALDH2) Primary screen (AID 2061308); note: nearly all actives have a fitted effect of over 55% in size
[2] = target: Retinaldehyde dehydrogenase 3 (Homo sapiens) (UniProt P47895); assay: qHTS for Inhibitors of the Aldehyde Dehydrogenase Family (ALDH1A3) Confirmatory screens (AID 2061311); note: nearly all actives have a fitted effect of over 60% in size; note: potency is the fitted concentration of half-maximal effect
[3] = target: Retinal dehydrogenase 2 (Homo sapiens) (UniProt O94788); assay: qHTS for Inhibitors of the Aldehyde Dehydrogenase Family (ALDH1A2) Confirmation screens (AID 2061314); note: potency is the fitted concentration of half-maximal effect; nearly all actives have a fitted effect of over 65% in size
[4] = target: Retinaldehyde dehydrogenase 3 (Homo sapiens) (UniProt P47895); assay: qHTS for Inhibitors of the Aldehyde Dehydrogenase Family (ALDH1A3) Primary screen (AID 2061315)

c1csc(CNc2ccc(N3CCCCC3)cc2)c1
Potency [1]: inactive
Potency [2]: 20.1 µM (active)

CC(=O)NC(c1cc(Cl)c2ccccc2c1O)C(C)C (centres undefined)
Potency [1]: inactive
Potency [2]: 8.96 µM (active)
Potency [3]: 20.1 µM (active)

O=[N+]([O-])c1ccccc1S(=O)(=O)Nc1cccc2cccnc12
Potency [1]: inactive
Potency [2]: 12.7 µM (active)
Potency [3]: 0.712 µM (active)

O=C(O)c1ccc(-c2noc(-c3ccccc3Cl)n2)cc1
Potency [1]: inactive

CCC(=O)NC(c1cc(Cl)c2ccccc2c1O)C(C)C (centres undefined)
Potency [1]: inactive
Potency [2]: 12.7 µM (active)
Potency [3]: 28.3 µM (active)

O=C1c2ccccc2C(=O)c2cc(S(=O)(=O)Nc3cccc4cccnc34)ccc21
Potency [1]: inactive
Potency [2]: 15.9 µM (active)

Cc1ccc(-c2ccc(=O)n(CC(=O)NCCc3ccncc3)n2)cc1
Potency [1]: inactive

CO[C@H]1c2cc(C(C)C)c(O)c(O)c2[C@@]23CCCC(C)(C)C2[C@@H]1OC3=O (some centres undefined)
Potency [1]: inactive
Potency [2]: 6.97 µM (active)
Potency [3]: 6.97 µM (active)

Oc1ccc(CNc2ccccc2C(F)(F)F)c2cccnc12
Potency [1]: inactive

CNC(=O)c1ccccc1Nc1cc(Nc2ccc(N3CCOCC3)cc2OC)ncc1C(F)(F)F
Potency [1]: inactive
Potency [2]: 3.57 µM (active)

NC(=O)C1CCN(c2ncc(-c3ccc4c(c3)OCCCO4)s2)CC1
Potency [1]: inactive
Potency [2]: inactive
Potency [3]: 3.57 µM (active)
Potency [4]: inactive

Cc1ccc(C2Nc3cccc4cccc(c34)N2)s1
Potency [1]: inactive

CC(=O)c1ccc(N2CCN(S(=O)(=O)c3ccc4c(c3)C(Cl)(Cl)C(=O)N4)CC2)cc1
Potency [1]: inactive
Potency [2]: 2.82 µM (active) and 1.12 µM (active)
Potency [3]: 6.34 µM (active)

Cc1ccc(C)c(SC2=NS(=O)(=O)c3cc(C(=O)NCc4ccccc4)ccc32)c1
Potency [1]: inactive

CN(C)C1CCN(Cc2cc(COCc3ccccc3)c3cccnc3c2O)C1 (centres undefined)
Potency [1]: inactive

CCC(=O)NC(c1ccco1)c1cc(Br)c2cccnc2c1O (centres undefined)
Potency [1]: inactive
Potency [2]: 12.7 µM (active)
Potency [3]: 11.3 µM (active)
Potency [4]: inactive

CN(C(=O)OC(C)(C)C)c1ccc(-c2nc3ccccc3s2)cc1
Potency [1]: inactive

CC(=O)c1ccc(N2CCN(S(=O)(=O)c3cc4c(cc3Cl)NC(=O)C4)CC2)cc1
Potency [1]: inactive
Potency [2]: 3.55 µM (active)

Cc1ccc(S(=O)(=O)Nc2cnccc2C(=O)Nc2ccc(N3CCOCC3)cc2)cc1
Potency [1]: inactive
Potency [2]: 4 µM (active)
Potency [3]: 6.34 µM (active)

Oc1ccc(/C=C/c2ccccc2)c2cccnc12
Potency [1]: inactive
Potency [2]: 14.2 µM (active)

COc1ccc(CNc2ccc(N3CCN(C(C)=O)CC3)cc2)cc1OC
Potency [1]: inactive
Potency [2]: 12.7 µM (active)
Potency [3]: 12.7 µM (active)

CC(=O)Nc1sc2c(c1-c1ccc(N[S+](C)(=O)[O-])cc1)CCNC2
Potency [1]: inactive

FC(F)(F)c1ccc(N2CCN(C(=S)Nc3ccccn3)CC2)cc1
Potency [1]: inactive

C/C(=C\c1ccc2c(c1)OCO2)C1Nc2cccc3cccc(c23)N1
Potency [1]: inactive
Potency [2]: 2.83 µM (active)

O=C1Nc2ccccc2/C1=C\c1ccc([N+](=O)[O-])cc1
Potency [1]: inactive
Potency [2]: 17.8 µM (active)
Potency [3]: 2.83 µM (active)
Potency [4]: inactive
